The list is not random: actives were taken first. Their share in the collection is about 19%.
DT40 TDP1 no CPT – qHTS for Inhibitors of human tyrosyl-DNA phosphodiesterase 1 (TDP1): qHTS in cells in absence of CPT | DT40 Tdp1-/- hTDP1 cells, no CPT, ATP luminescence, 48 h | Potency, µM (series often up to 46.2 µM), for the others: at the top dose activity change, negative = growth inhibition, most hits filed as inhibitors | 15% of 420,000 active; also: nearly all actives have a fitted effect of over 55% in size
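Stably hTDP1-transfected Tdp1-null chicken DT40 cells were treated with library compounds minus camptothecin and grown for at least 48 hr at 37 °C, after which cellular ATP was quantified by luminescence.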
HT1080 IDH1KD tx – qHTS for induction of synthetic lethality in tumor cells producing 2HG: qHTS for the HT-1080-IDH1KD cell line; HT-1080 IDH1 knockdown viability, ATP luminescence, 48 h; Potency, µM (highest dose often 46.1 µM), for inactives: top-dose activity, negative = toxicity, usual class: cytotoxic; 2% of 360,000 active; AID 686971, 2013;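 also: 0% = DMSO wells and -100% = cell-free medium wells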
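HT-1080-IDH1KD cells (IDH1 knocked down), 750/well in RPMI with 5% FBS, treated with compound 48 h at 37 degrees C. Viability by CellTiter-Glo luminescence, normalised to DMSO and no-cell wells; concentration-response curves classed.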
KB-3-1 tox – qHTS assay for MDR1-selective chemotherapeutics: Primary screen using the parental adenocarcinoma cell KB-3-1; KB-3-1 viability, CellTiter-Glo ATP luminescence, 72 h; Potency, µM (highest dose often 46.1 µM), usual class: cytotoxic; 1.4% of 400,000 active; AID 1347075, 2019; also: nearly all actives have a fitted effect of over 60% in size
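Cytotoxicity in the drug-sensitive parental line KB-3-1 was scored as loss of CellTiter-Glo luminescence following 72 h incubation with compound. Values come from curve fitting of normalized concentration-response data.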
KB-V1 cytotox – qHTS assay for MDR1-selective chemotherapeutics: Primary screen using the drug-selected MDR subline cells KB-V1. KB-V1 MDR cells viability, CellTiter-Glo, 72 h. Potency, µM (highest dose often 46.1 µM), most hits filed as cytotoxic. 3.4% of 400,000 active. AID 1347076, 2019; also: nearly all actives have a fitted effect of over 60% in size
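Readout: CellTiter-Glo luminescence, 10 min after addition. Cells: KB-V1 MDR subline, 72 h at 37 degrees C with compound. Analysis: corrected, normalized data fitted to concentration-effect curves.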
HT1080-NT tox – qHTS for induction of synthetic lethality in tumor cells producing 2HG: qHTS for the HT-1080-NT fibrosarcoma cell line; HT-1080-NT fibrosarcoma viability, CellTiter-Glo ATP luminescence, 48 h; Potency, µM (top dose mostly 46.1 µM), for the others: at the highest dose activity, negative = less viability, hits mostly cytotoxic; 1.6% of 360,000 active; AID 686970, 2013;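 also: NT is the 2HG producing partner of a matched IDH1 knockdown line; 0% = DMSO-treated cells and -100% = media-only wells without cells; nearly all actives have a fitted effect of over 55% in size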
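Toxicity toward the 2HG-producing NT line was scored as %Activity, normalised to DMSO and no-cell wells, from CellTiter-Glo luminescence after 48 hours' treatment.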
TDP1 cell CPT – qHTS for Inhibitors of human tyrosyl-DNA phosphodiesterase 1 (TDP1): qHTS in cells in presence of CPT. chicken DT40 Tdp1-/-;hTDP1 cells + 20 nM CPT, ATP luminescence, 48 h. Potency, µM (doses to about 46.2 µM), for inactives: at the top dose activity change, negative = growth inhibition, usual class: inhibitors. 12% of 420,000 active; also: nearly all actives have a fitted effect of over 55% in size
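Chicken DT40 Tdp1-/- cells stably complemented with human TDP1 were seeded at 400 cells/well in medium containing 20 nM camptothecin, exposed to pin-transferred compounds, and grown at 37 °C for at least 48 hr. Viability was read as ATP luminescence.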
* marks the source's active call; other numbers are inactive results; i = inactive; ? = inconclusive; nt = no result given; ! = not active in a repeat. Calls follow the shape of the dose curve; as a rule, active = well fitted curve in the direction sought with a large enough effect; inconclusive = small, poorly fitted or top-dose-only effect, or another doubt; inactive = no such curve, though single readings can be large; an effect the other way counts as inactive or inconclusive. Unless noted, % is scaled to controls: 0 for no effect and ±100 for the full control effect; potency is read from the fitted curve at half-maximal effect.

SMILES | DT40 TDP1 no CPT | HT1080 IDH1KD tx | KB-3-1 tox | KB-V1 cytotox | HT1080-NT tox | TDP1 cell CPT
CCOC(=O)c1cccc(NC(=O)CCCn2c(C)c3cnn(-c4ccccc4)c(=O)c3c2C)c1 | 16.4µM* | nt | i | i | nt | 18.4µM*
O=C(Nc1cccc(-c2csc(Nc3ccccc3)n2)c1)c1cc([N+](=O)[O-])cc(C(F)(F)F)c1 | ? | -0.4% | ? | i | -24.8% | ?
CCc1ccccc1NC(=O)c1ccc(CN2C(=O)CCn3nc(C)cc32)cc1 | -7.6% | nt | i | i | nt | -13.8%
COc1ccc2oc(C(=O)NCc3cc(OC)c(OC)cc3OC)c(C)c2c1 | 16.4µM* | -19.5% | i | ? | -24.2% | 23.1µM*
O=C(NCc1ccccc1)c1ccc(Cn2cc(C(F)(F)F)ccc2=O)cc1 | -13.0% | 2.2% | i | 13µM* | 2.2% | 10.6%
Cc1ccc(NC(=O)COc2ccc(/C=C3/SC(=Nc4ccccc4)N(Cc4cccnc4)C3=O)cc2)cc1 | 6.51µM* | 7.4% | ? | 16.4µM* | 6.6% | 5.17µM*
C/C(=N\N1C(=O)c2ccccc2NC1c1ccco1)c1ccccc1O (stereo not given) | 11.6µM* | ? | ? | ? | ? | -87.0%
CN(C1=NS(=O)(=O)c2ccccc21)c1ccc(OC(=O)c2ccccc2)cc1 | ? | 0.0% | i | i | -17.9% | 0.5%
Cc1ccc(NC(=O)CSc2ccc(-c3ccco3)nn2)c(C)c1 | ? | 4.2% | i | ? | -2.0% | ?
COc1ccc(C2NC(=S)NC(C)=C2C(=O)c2ccccc2)cc1OC (stereo not given) | -22.8% | 8.1% | ? | 13µM* | 2.2% | 20.0%
Cc1c(C(=O)NCc2ccc(F)cc2)oc2ccc(S(=O)(=O)N3CCOCC3)cc12 | 14.6µM* | -15.3% | i | ? | -2.4% | ?
N#Cc1ccc(C(=O)Nc2ccn(-c3ccccc3)n2)cc1 | ? | ? | i | i | -18.8% | ?
CC(/C=C/c1ccco1)=N/NC(=O)CNc1ccccc1C | -11.0% | -1.4% | i | i | -2.1% | 4.0%
CCOc1ccc(N2CC(C(=O)Nc3cc(S(=O)(=O)N4CCCCC4)ccc3C)CC2=O)cc1 (stereo not given) | ? | -2.4% | i | 18.4µM* | -0.4% | ?
COc1cc(NC(=O)C(CC(C)C)NS(=O)(=O)c2ccc3c(c2)CCCC(=O)N3)cc(OC)c1 (stereo not given) | -6.0% | nt | i | ? | nt | -20.4%
COc1ccc(NS(=O)(=O)c2ccc(N/N=C(\C)c3ccncc3)c([N+](=O)[O-])c2)cc1 | 7.31µM* | ? | ? | i | -22.4% | 11.6µM*
Cn1nc(C(C)(C)C)cc1C(=O)N1CCCCC1c1cc(C(=O)Nc2cccc(C#N)c2)no1 (stereo not given) | 16.4µM* | 9.3% | i | i | ? | 20.6µM*
Cc1ccc(-c2csc(-c3cc4c([nH]c3=O)CC(c3ccccc3)CC4=O)n2)cc1 (stereo not given) | 1.3µM* | nt | 0.82µM* | ? | nt | 1.46µM*
CCOC(=O)c1cc(-c2ccc(OC)cc2)n(CCC(=O)Nc2cccc(C(C)=O)c2)c1C | 14.6µM* | nt | nt | nt | nt | 16.4µM*
COc1ccc(-n2cc(CN(C)CCO)c(-c3cccc(F)c3)n2)cc1 | ? | -0.1% | i | i | -0.3% | -26.1%
COc1ccc2oc(C(=O)N(C)CCOc3ccc(Cl)cc3)c(C)c2c1 | -14.9% | -0.6% | i | i | 10.4% | ?
Cc1csc(=O)n1CCC(=O)OCC(=O)Nc1ccc(C(N)=O)cc1 | -0.3% | -6.0% | i | i | 1.9% | -9.4%
Cc1c(C(=O)NCc2ccccc2C(F)(F)F)sc(=O)n1Cc1ccc2ccccc2c1 | ? | -12.7% | i | ? | -0.5% | ?
COc1ccc(C(=O)NCCCCCCNC(=O)c2ccc(OC)cc2)cc1 | -20.3% | -14.1% | i | i | -16.6% | -1.9%
COc1cc(NC(=O)CN(C)CCOc2ccccc2)c(C)cc1[N+](=O)[O-] | ? | -2.9% | i | i | -1.1% | ?
SMILES | DT40 TDP1 no CPT | HT1080 IDH1KD tx | KB-3-1 tox | KB-V1 cytotox | HT1080-NT tox | TDP1 cell CPT
COc1ccc(C(=O)/C=C/N(C)C)cc1OC | ? | ? | i | ? | -26.1% | ?
CC(=O)N1CCc2cc(Br)cc(S(=O)(=O)CCC(=O)N3CCN(c4cccc(C)c4C)CC3)c21 | ? | nt | i | i | nt | 16.4µM*
COc1ccc(CCNc2ncnc3c2nnn3C)cc1 | 20.6µM* | nt | nt | nt | nt | 16.4µM*
CCc1noc(C)c1C(=O)Nc1nc(-c2ccc(OC)c(OC)c2)cs1 | ? | -9.9% | i | 10.3µM* | -10.9% | ?
Cc1sc2ncnc(N/N=C/c3ccccc3O)c2c1C | 3.26µM* | ? | ? | ? | ? | 3.66µM*
Cc1c(C(=O)NCc2cccc(C(F)(F)F)c2)sc(=O)n1Cc1ccccc1F | 25.9µM* | -14.9% | i | ? | -20.8% | ?
Cc1ccccc1NC(=O)CCCCC(=O)Nc1ccccc1C | -7.5% | 9.7% | i | i | -2.7% | -0.6%
Nc1ccc(-c2nnnn2-c2ccc(N)cc2)cc1 | -14.5% | 2.5% | i | i | 1.2% | 1.3%
COC1C(CO)OC(n2c3c(Cl)cccc3c3c4c(c5c6cccc(Cl)c6[nH]c5c32)C(=O)NC4=O)C(O)C1O (stereo not given) | 2.59µM* | 5.8µM* | 8.2µM* | i | 4.61µM* | 0.517µM*
Cc1ccc(CCNC(=O)CN2C(=O)COc3ccc(S(=O)(=O)N4CCCCCC4)cc32)cc1 | 16.4µM* | nt | nt | nt | nt | 16.4µM*

Screens as filed in PubChem BioAssay.
